Values joined by “and” are separate entries in the source; they are usually repeats but may differ in a detail not shown here. Identical values can stand only once. Active and inactive are the calls of the source. Rule as the data show it, unless noted: active = inhibition above about 80%; inactive = the rest.
Legend:
[1] = growth inhibition, single agent or in combination, cell-based, chromothripsis tumors, cisplatin or BGB combos (AID 1671449); details: LFS_MB_P medulloblastoma cells;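 also: cells exposed for 96 hours; 0% = vehicle DMSO and 100% = killing by high DMSO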
[2] = growth inhibition, single agent and combos, cell-based, chromothripsis tumors, cisplatin or BGB combos (AID 1671450); details: HDN33 neuroblastoma cells, stronger effect = higher value;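 also: cells exposed to compound for four days; 0% = vehicle DMSO and 100% = cell killing by high DMSO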
[3] = growth inhibition, single agents and combos, ICB984, cell-based, cisplatin or BGB combos, synergistic combos for chromothripsis tumors (AID 1671451; call rule not given here;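 also: cells exposed for 96 hours before readout; 0% = vehicle DMSO and 100% = killing by high DMSO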); details: ICB984 medulloblastoma cells, drug combinations, stronger effect = higher value
[4] = growth inhibition, single agents and combos, LFS_MB_1R, cell-based, cisplatin or BGB combos, synergistic combos for chromothripsis tumors (AID 1671452); details: LFS_MB_1R medulloblastoma cells, stronger effect = higher value;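 also: cells exposed for 96 hours before readout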
[5] = growth inhibition, single agents and combos, HTB85, cell-based, BGB or cisplatin IC20 combos, synergistic combos for chromothripsis tumors (AID 1671453); details: HTB85 osteosarcoma cells, drug combinations, stronger effect = higher value;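 also: cells exposed for 96 hours before readout; 0% = vehicle DMSO and 100% = high DMSO killing control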
[6] = growth inhibition, single agents and combos, CRL2098, cell-based, BGB or cisplatin IC20 combos, synergistic combos for chromothripsis tumors (AID 1671454); details: CRL2098 osteosarcoma cells, drug combinations, stronger effect = higher value;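 also: cells exposed for 96 h before readout; 0% = vehicle DMSO and 100% = killing by high DMSO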
[7] = growth inhibition, single agents and combos, HD-MB03, cell-based, BGB or cisplatin IC20 combos, synergistic combos for chromothripsis tumors (AID 1671455; in the data active = inhibition above about 83%;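 also: 0% = vehicle DMSO and 100% = high DMSO as cytotoxic control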); details: HD-MB03 medulloblastoma cells, stronger effect = higher value
[8] = growth inhibition, single agents and combos, UWB1.289, cell-based, BGB or cisplatin combos, synergistic combos for chromothripsis tumors (AID 1671456); details: UWB1.289 ovarian carcinoma cells, stronger effect = higher value;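 also: cells exposed to compound for four days; 0% = vehicle DMSO and 100% = killing by high DMSO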
[9] = growth inhibition, single agents and combos, LFS_MB_2R, cell-based, cisplatin combos, synergistic combos for chromothripsis tumors (AID 1671457); details: LFS_MB_2R medulloblastoma cells, stronger effect = higher value;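 also: cells exposed to compound for four days before readout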
[10] = growth inhibition, MDA-MB-436, cell-based, BGB or cisplatin combos, synergistic combos for chromothripsis tumors (AID 1671458; call rule not given here;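 also: cells exposed for 96 hours; 0% = vehicle DMSO and 100% = killing by high DMSO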); details: MDA-MB-436 breast carcinoma growth inhibition, drug combinations, stronger effect = higher value
[11] = UWB1.289_BRCA1 ovarian cancer growth, cell-based, BGB or cisplatin combinations (AID 1671459); details: UWB1.289 BRCA1 ovarian carcinoma, drug combinations, stronger effect = higher value
[12] = drug combination toxicity in non-malignant astrocytes – cell-based, BGB or cisplatin IC20 combos, cytotoxicity control for chromothriptic childhood tumor combination screen (AID 1671460); details: Human astrocytes, viability inhibition, drug combinations, at 0.5 µM, stronger effect = higher value;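 also: cells exposed to compounds for 96 hours before viability readout; 0% = vehicle and 100% = killing control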
[13] = BT084 cell growth, single and combined drugs, ICGC_MB145, cisplatin and BGB IC40 combos (AID 1671461); details: BT084 medulloblastoma cells, drug combinations, stronger effect = higher value;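 also: cells exposed to drugs for 96 hours; 0% = vehicle DMSO and 100% = high DMSO full killing control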
[14] = RCMB18 cell growth, single agent and combined, cisplatin and BGB IC40 combos (AID 1671462); details: RCMB18 medulloblastoma cells, stronger effect = higher value;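 also: cells exposed to compound for four days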
[15] = CRL1545 cell growth, single agent and combined, cisplatin and BGB IC20 combos (AID 1671464); details: CRL1545 osteosarcoma cells, stronger effect = higher value;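 also: cells exposed to compound for 96 hours before readout; 0% = vehicle DMSO and 100% = high DMSO killing control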
[16] = measured here: combination with BGB IC40, at 0.05 µM
[17] = measured here: combination with cisplatin, at 5 µM, stronger effect = higher value
[18] = measured here: with BGB IC20 combination, at 0.5 µM
[19] = measured here: with cisplatin IC20 combination, at 0.5 µM
[20] = measured here: combination with cisplatin, at 0.5 µM
[21] = measured here: combination with cisplatin, at 5 µM
[22] = measured here: with cisplatin IC20, at 5 µM

Question: With `CO[C@H]1/C=C/O[C@@]2(C)Oc3c(C)c(O)c4c(O)c(c5c(c4c3C2=O)=NC2(CCN(CC(C)C)CC2)N=5)NC(=O)/C(C)=C\C=C\[C@H](C)[C@H](O)[C@@H](C)[C@@H](O)[C@@H](C)[C@H](OC(C)=O)[C@@H]1C` as the molecule, how does the inhibition ([1]; at 0.5 µM, stronger effect = higher value) read?
Answer: The inhibition was 6.6% (inactive).

Question: What about the inhibition ([1]; measured here: combination with BGB IC20, at 0.005 µM) of the same molecule?
Answer: The inhibition was -30.2%.

Question: And the inhibition ([1]; measured here: combination with BGB IC40, at 0.005 µM)?
Answer: Its inhibition is -46.5%.

Question: What about the inhibition [1, 16] of the same molecule?
Answer: Its inhibition is -18.6%.

Question: And the inhibition ([1]; measured here: combination with cisplatin, at 0.5 µM, stronger effect = higher value)?
Answer: Its inhibition is 63%.

Question: What about the inhibition [1, 17] of the same molecule?
Answer: Its inhibition is -0.387%.

Question: And the inhibition ([2]; BGB combo, at 5 µM)?
Answer: The inhibition was -22.5%.

Question: What about the inhibition ([2]; at 0.5 µM) of the same molecule?
Answer: Its inhibition is 1.4% (inactive).

Question: What about the inhibition ([2]; cisplatin combo, at 5 µM) of the same molecule?
Answer: The inhibition was -9.76%.

Question: And the inhibition [2, 18]?
Answer: The inhibition was -13.2%.

Question: And the inhibition [2, 19]?
Answer: The inhibition was 8.47%.

Question: And the inhibition ([2]; single agent, at 5 µM)?
Answer: Its inhibition is 11%.

Question: And the inhibition ([3]; BGB IC20 combo, at 0.005 µM)?
Answer: The inhibition was 3.39%.

Question: What about the inhibition ([3]; BGB IC40 combo, at 0.005 µM) of the same molecule?
Answer: The inhibition was 6.3%.

Question: What about the inhibition ([3]; BGB IC40 combo, at 0.05 µM) of the same molecule?
Answer: The inhibition was 12%.

Question: What about the inhibition ([3]; at 0.5 µM) of the same molecule?
Answer: Its inhibition is -8.24% (inactive).

Question: What about the inhibition ([3]; cisplatin combo, at 0.05 µM) of the same molecule?
Answer: The inhibition was 7.56%.

Question: What about the inhibition ([3]; cisplatin combo, at 0.5 µM) of the same molecule?
Answer: Its inhibition is -8.29%.

Question: What about the inhibition ([3]; cisplatin combo, at 5 µM) of the same molecule?
Answer: Its inhibition is 0.667%.

Question: And the inhibition ([3]; measured here: 5 uM single agent, at 5 µM)?
Answer: Its inhibition is -5.87%.

Question: What about the inhibition ([4]; at 0.5 µM) of the same molecule?
Answer: The inhibition was -1.23% (inactive).

Question: What about the inhibition [4, 16] of the same molecule?
Answer: The inhibition was -1.35%.

Question: What about the inhibition [4, 20] of the same molecule?
Answer: The inhibition was 1.03%.

Question: And the inhibition [4, 21]?
Answer: The inhibition was -6.05%.

Question: What about the inhibition ([5]; at 0.5 µM) of the same molecule?
Answer: Its inhibition is 5.7% (inactive).

Question: What about the inhibition ([5]; measured here: with BGB IC20, at 0.5 µM) of the same molecule?
Answer: Its inhibition is 19%.

Question: And the inhibition ([5]; measured here: with BGB IC20, at 5 µM)?
Answer: The inhibition was 26.5%.

Question: What about the inhibition ([5]; measured here: with cisplatin IC20, at 0.5 µM) of the same molecule?
Answer: The inhibition was -4.7%.

Question: What about the inhibition [5, 22] of the same molecule?
Answer: The inhibition was 9.84%.

Question: What about the inhibition ([5]; single agent, at 5 µM) of the same molecule?
Answer: The inhibition was 14.9%.

Question: What about the inhibition ([6]; at 0.5 µM) of the same molecule?
Answer: Its inhibition is 1.32% (inactive).

Question: What about the inhibition ([6]; measured here: combination with BGB at IC20, at 0.5 µM) of the same molecule?
Answer: Its inhibition is -21.2%.

Question: What about the inhibition ([6]; measured here: combination with cisplatin at IC20, at 0.5 µM) of the same molecule?
Answer: Its inhibition is 29.4%.

Question: What about the inhibition ([7]; at 0.5 µM) of the same molecule?
Answer: Its inhibition is 5.15% (inactive).

Question: And the inhibition ([7]; measured here: combo with BGB at IC20, at 0.5 µM)?
Answer: The inhibition was 7.14%.

Question: And the inhibition ([7]; measured here: combo with cisplatin at IC20, at 0.5 µM)?
Answer: Its inhibition is 3.29%.

Question: And the inhibition ([8]; at 0.5 µM)?
Answer: The inhibition was 1.18% (inactive).

Question: What about the inhibition ([8]; measured here: inhibition with BGB combination, at 0.05 µM) of the same molecule?
Answer: Its inhibition is 4.24%.

Question: And the inhibition ([8]; measured here: inhibition with cisplatin combination, at 0.05 µM)?
Answer: The inhibition was -0.452%.

Question: And the inhibition ([9]; at 0.5 µM)?
Answer: The inhibition was 1.7% (inactive).

Question: What about the inhibition [9, 20] of the same molecule?
Answer: The inhibition was 13.1%.

Question: What about the inhibition [9, 21] of the same molecule?
Answer: The inhibition was 18.7%.

Question: What about the inhibition ([10]; at 0.5 µM) of the same molecule?
Answer: The inhibition was 0.36% (inactive).

Question: And the inhibition ([10]; measured here: BGB combination, at 0.5 µM)?
Answer: The inhibition was 1.73%.

Question: And the inhibition ([10]; measured here: BGB combination, at 5 µM)?
Answer: The inhibition was -12.5%.

Question: What about the inhibition ([10]; measured here: cisplatin combination, at 0.5 µM) of the same molecule?
Answer: The inhibition was -2.44%.

Question: And the inhibition ([10]; measured here: cisplatin combination, at 5 µM)?
Answer: The inhibition was -1.97%.

Question: And the inhibition ([11]; BGB combination, concentration series, at 5 µM)?
Answer: The inhibition was -1.95%.

Question: And the inhibition ([11]; at 0.5 µM)?
Answer: The inhibition was 1.5% (inactive).

Question: And the inhibition ([11]; cisplatin combination, concentration series, at 5 µM)?
Answer: Its inhibition is 4.45%.

Question: What about the inhibition [12] of the same molecule?
Answer: The inhibition was -10.5% (inactive).

Question: What about the inhibition ([12]; measured here: combo with BGB IC20) of the same molecule?
Answer: Its inhibition is -5.38%.

Question: What about the inhibition ([12]; measured here: combo with cisplatin IC20) of the same molecule?
Answer: The inhibition was -10.5%.

Question: And the inhibition ([13]; at 0.5 µM)?
Answer: The inhibition was 0.406% (inactive).

Question: And the inhibition ([13]; cisplatin combination, at 0.5 µM)?
Answer: Its inhibition is -4.06%.

Question: And the inhibition ([13]; cisplatin combination, at 5 µM)?
Answer: The inhibition was -22.6%.

Question: And the inhibition ([13]; measured here: BGB IC40 combination 0.05 uM, at 0.05 µM)?
Answer: The inhibition was -14.2%.

Question: What about the inhibition ([13]; single agent, at 5 µM) of the same molecule?
Answer: Its inhibition is 14.2%.

Question: And the inhibition ([14]; at 0.5 µM)?
Answer: The inhibition was -2.39% (inactive).

Question: What about the inhibition ([14]; cisplatin combo, at 5 µM) of the same molecule?
Answer: The inhibition was 17.1%.

Question: What about the inhibition ([14]; measured here: BGB IC40 combination, at 0.05 µM) of the same molecule?
Answer: Its inhibition is -17.4%.

Question: What about the inhibition [14, 20] of the same molecule?
Answer: The inhibition was -9.55%.

Question: And the inhibition ([14]; single agent, at 5 µM)?
Answer: The inhibition was 16.6%.

Question: And the inhibition ([15]; at 0.5 µM)?
Answer: The inhibition was 7.88% (inactive).

Question: And the inhibition [15, 18]?
Answer: The inhibition was -2.39%.

Question: And the inhibition [15, 19]?
Answer: Its inhibition is 11.6%.

Question: And the inhibition ([15]; single agent, at 0.05 µM)?
Answer: The inhibition was 4.52%.

Question: And the inhibition ([15]; single agent, at 5 µM)?
Answer: The inhibition was -19.7%.

Question: For `COc1cccc2c1C(=O)c1c(O)c3c(c(O)c1C2=O)CC(O)(C(=O)CO)CC3OC1CC(N)C(O)C(C)O1` (stereo not drawn), which inhibition [1, 17] is on record?
Answer: The inhibition was 118% and 119% and 108%.

Question: What about the inhibition ([2]; single agent, at 5 µM) of the same molecule?
Answer: Its inhibition is 99.7% and 99.6%.

Question: What about the inhibition ([5]; at 0.5 µM) of the same molecule?
Answer: Its inhibition is 98.7% (active) and 98.9% (active) and 98.5% (active).

Question: And the inhibition [5, 22]?
Answer: Its inhibition is 99.4% and 99.6% and 99.7%.

Question: And the inhibition ([15]; single agent, at 5 µM)?
Answer: Its inhibition is 99.7% and 99.6% and 99.8%.

— PubChem BioAssay
